Among the data in PubChem BioAssay AID1851 (National Center for Advancing Translational Sciences (NCATS), 2009) are AC50 and activity, negative = inhibition values, retold here.

The AC50 is the midpoint of the concentration-response curve, whichever way the signal moves.

The structures appear in SMILES notation. Screen size: about 16,000 compounds; about 5,100 (32%) were called active. Roughly 25% stayed inconclusive and do not appear here. Calls follow the shape of the dose curve; as a rule, active = well fitted curve in the direction sought with a large enough effect; inconclusive = small, poorly fitted or top-dose-only effect, or effect the other way; inactive = no such curve, though single readings can be large or run the other way. The list shows a part of the results.
% is scaled to controls: 0 for no effect and ±100 for the full control effect.

For this experiment, the target named is Cytochrome P450 3A4 (Homo sapiens) (UniProt P08684). Kind of experiment: Cytochrome panel assay with activity outcomes. The settings on record: recombinant CYP, pro-luciferin dealkylation, luminescence, p450-cyp3a4; series mostly up to 57.1 µM.
Sequence of Cytochrome P450 3A4 (Homo sapiens) (P08684 whole entry, looked up): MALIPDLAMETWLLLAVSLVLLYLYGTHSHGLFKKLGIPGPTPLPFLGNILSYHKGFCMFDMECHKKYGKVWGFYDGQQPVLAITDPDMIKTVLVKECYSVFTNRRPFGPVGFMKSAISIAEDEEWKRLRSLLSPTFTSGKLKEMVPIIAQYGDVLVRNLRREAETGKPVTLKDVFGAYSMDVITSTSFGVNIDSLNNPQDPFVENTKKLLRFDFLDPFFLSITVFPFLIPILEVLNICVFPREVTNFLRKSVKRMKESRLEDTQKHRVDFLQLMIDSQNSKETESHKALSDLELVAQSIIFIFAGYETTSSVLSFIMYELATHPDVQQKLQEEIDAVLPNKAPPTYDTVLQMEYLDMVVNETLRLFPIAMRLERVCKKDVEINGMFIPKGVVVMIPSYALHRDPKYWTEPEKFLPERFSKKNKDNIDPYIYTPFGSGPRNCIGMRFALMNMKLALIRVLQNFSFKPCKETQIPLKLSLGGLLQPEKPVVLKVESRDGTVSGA
On to `Cc1cccc(NC(=O)C2CCN(S(=O)(=O)c3cccc4nsnc34)CC2)n1`, for which the AC50 entry is “inactive”.
The same measure, in the same setting: next, `N#C[C@H](Cc1ccc(O)cc1)c1ccc(O)cc1`: 12.6 µM (active); `CCCCOC(=O)NS(=O)(=O)c1sc(CC(C)C)cc1-c1ccc(Cn2c(CC)nc3c(C)cc(C)nc32)cc1`: 3.16 µM (active).
Still for that read-out and setting: under `Cc1ccc([N+](=O)[O-])cc1NC(=S)NC(=O)C(C)(C)C` stands “inactive”.
With `CCc1c(C(C)O)oc2ccc3c(C)cc(=O)oc3c12` (centres undefined), the activity, negative = inhibition was 7.59% [at 2.29 µM] (inactive).
Consider `CC(=O)Nc1ccc(OC[C@@H](O)CNC(C)C)cc1`, for which the AC50 result was “inactive”.
`O=C(Nc1nnc(C2CC2)s1)c1cc(S(=O)(=O)N2CCN(c3ccccc3)CC2)ccc1Cl`: the AC50 is 2 µM (active).
The same measure, in the same setting: under `c1ccc(-c2ccc(N3CC[C@@]4(CCCNC4)C3)cc2)cc1` stands “inactive”.
Regarding `Cc1nc(SCC(=O)c2ccc(F)cc2)c([N+](=O)[O-])[nH]1`, the activity, negative = inhibition is 5.95% [at 2.29 µM] (inactive).
As for `CCCSC1=C(C#N)C(c2cccnc2)C(C(=O)OCC)=C(c2ccccc2)N1` (centres undefined), the half-maximal activity concentration (AC50) is 11.2 µM (active).
Regarding `O=C(O)[C@H]1CCCNC1`, the AC50 entry was “inactive”.
On the same count and under the same terms, under `C[C@]1(c2ccccc2)O[C@@H]2C[C@@H]3[C@@H]4CCC5=CC(=O)C=C[C@@]5(C)[C@]4(F)[C@H](O)C[C@]3(C)[C@@]2(C(=O)CO)O1` stands 3.16 µM (active); under `O=C(Nc1ccccc1)N1CCOCC1`, “inactive”; under `O=C(O)/C=C/C(=O)Nc1ccccc1-c1ccccc1`, “inactive”.
Consider `C[N+]1(C)CCC[C@@H](OC(=O)C(O)(c2ccccc2)c2ccccc2)C1`, for which the activity, negative = inhibition is -1.21% [at 25.6 µM] (inactive).
Still for that read-out and setting: under `N#CC(CC(=O)O)=C(c1ccccc1)c1ccccc1` stands 5.39% [at 11.4 µM] (inactive).
Take `COC(=O)c1ccc(-n2cncn2)c(F)c1`: the AC50 is 7.94 µM (active).
On the same count and under the same terms, next, `COc1cc2cc(CN(CCCO)S(=O)(=O)c3ccccc3Cl)c(=O)[nH]c2cc1OC`: 14.1 µM (active).
As to `CCn1ccc(C(=O)NC2=C(C#N)CCC2)n1`, the AC50 entry is “inactive”.
On the same count and under the same terms, under `COc1ccccc1N1CCN(c2nc3c(C)cccn3c(=O)c2C=O)CC1` stands 15.8 µM (active).
On the same count and under the same terms, under `CNc1ncnc2c1ncn2[C@@H]1O[C@@H](CO)[C@H](O)[C@@H]1O` stands “inactive”; under `O=C(c1ccccc1)c1c[nH]c(C(=O)NCc2cccnc2)c1`, 4.47 µM (active); under `CCOC(=O)C1=C(C)NC(=S)NC1c1cccc(O)c1` (centres undefined), 1 µM (active).
The same measure, in the same setting: next, `O=C(COc1ccc2ccccc2c1Br)NNC(=O)Nc1ccccc1`: 14.1 µM (active).
With `CCSc1nc2nc(C)cc(C)n2n1`, the AC50 result is “inactive”.
Turning to `COc1ccccc1CNc1ccnc(-c2cccc(C#N)c2)n1`, the AC50 was 3.98 µM (active).
As to `O=C1CC(c2ccc3c(c2)OCO3)Sc2nc3ccccc3n21` (centres undefined), the AC50 was 2.51 µM (active).
On the same count and under the same terms, next, `COc1ccc(C2CC(=O)c3cnc(Nc4cc(C)cc(C)c4)nc3C2)cc1` (centres undefined): 4.47 µM (active); `CN(C)CCCNc1c(C(=O)O)cnc2c1cnn2C`: “inactive”; `N[C@H](CCCP(=O)(O)O)C(=O)O`: “inactive”.
As for `COc1ccc(N2C(=O)CCC(C(=O)Nc3ccccn3)C2c2ccc(OC)c(OC)c2)cc1` (centres undefined), the AC50 was 20 µM (active).
`O=C(O)C1=CC(=C(c2ccc(O)c(C(=O)O)c2)c2ccc(O)c(C(=O)O)c2)C=CC1=O`: the AC50 result is “inactive”.
On to `C=CCN(CC=C)C(=S)Nc1ccccc1`, for which the activity, negative = inhibition is -16.5% [at 2.29 µM] (inactive).
For the molecule `CC(=O)Nc1ccc(NC(=O)c2ccccc2CC[N+](=O)[O-])cc1`, the AC50 is 1.78 µM (active).
Still for that read-out and setting: next, `COc1ccc(OC(=O)c2ccncc2)cc1`: “inactive”.
The same measure, in the same setting: under `NNC(=O)Cc1cccnc1` stands 3.16 µM (active).
For `COc1ncc2nc(-c3cccc(C#N)c3)c(=O)n(CCC#N)c2n1`, the AC50 was 25.1 µM (active).
Same read-out and setting: next, `NC(N)=NC(=O)c1nc(Cl)c(N2CCCCCC2)nc1N`: “inactive”; `CCCC(CCC)C(=O)NNc1cc(=O)c2c(=O)n(C)c(=O)n(C)c2[nH]1`: “inactive”; `N#Cc1c(-c2ccccc2)no[n+]1[O-]`: 12.6 µM (active).
`NC(=O)c1cc[n+](CC2=C(C(=O)[O-])N3C(=O)[C@@H](NC(=O)Cc4cccs4)[C@@H]3SC2)cc1`: the activity, negative = inhibition is -15.1% [at 25.6 µM] (inactive).
Take `COc1ccc(OC)c2[nH]c(=O)c(CCNC(=O)c3ccc(S(=O)(=O)N4CCCC4)cc3)cc12`: the AC50 was 15.8 µM (active).
As for `CN(Cc1cc(C(C)(C)C)cc(Br)c1O)Cc1cc(C(C)(C)C)cc(Br)c1O`, the activity, negative = inhibition is -11.7% [at 11.4 µM] (inactive).
Turning to `Clc1ncccc1-c1nc2ccccc2n1Cc1ccccc1`, the activity, negative = inhibition is 6.58% [at 2.29 µM] (inactive).
On to `O=C(COc1ccc(Cl)cc1)NCCC1=CCCCC1`, for which the activity, negative = inhibition is -14.7% [at 11.4 µM] (inactive).
Regarding `CN(C)C(=O)c1ccc(-c2cc(NCc3ccccc3)ncn2)cc1`, the AC50 entry is “inactive”.
`CCCc1nnc(SCC(=O)N2CCCCC2)n1CC1CCCO1` (centres undefined): the AC50 was 15.8 µM (active).
Turning to `CCc1ccc(OCC(=O)NNC(=O)CSc2ncnc3sc(C)c(C)c23)cc1`, the activity, negative = inhibition was 1.75% [at 0.457 µM] (inactive).
As for `[O-][N+]1(CC[N+]2([O-])CCCCC2)CCCCC1`, the activity, negative = inhibition is -11.4% [at 11.4 µM] (inactive).
With `NC(=S)c1ccc[n+]([C@@H]2O[C@@H](COP(=O)([O-])OP(=O)(O)OC[C@@H]3O[C@@H](n4cnc5c(N)ncnc54)[C@@H](OP(=O)(O)O)[C@H]3O)[C@@H](O)[C@H]2O)c1`, the AC50 is 12.6 µM (active).
The same measure, in the same setting: next, `N#Cc1cccc(NC(=O)N2CCCC3(CCN(C(=O)c4ccco4)CC3)C2)c1`: 5.01 µM (active).
With `Cc1nn(C(=O)CN2C(=O)c3ccccc3C2=O)c(C)c1Br`, the AC50 result is “inactive”.
The same measure, in the same setting: next, `COc1c(F)c(F)c(C(=O)O)c(Nc2ccc(C)cc2)c1F`: “inactive”; `COc1ccc(-c2cc(C(F)F)nc(-n3nc(C)cc3C)n2)cc1`: 10 µM (active); `COc1ccc(CCNC(=O)CCN2C(=O)COc3ccc(C)cc32)cc1OC`: 2.24 µM (active).
Same read-out and setting: under `C=CCNC(=S)Nc1ccc2nc(C)c(C)nc2c1` stands 15.8 µM (active); under `CCC[C@H]1C(=O)N2C(N(C)C)=Nc3ccc(C)cc3N2C1=O`, “inactive”.
In the case of `CC(=O)NCCNc1nc(-c2ccccc2C)nc2ccccc12`, the AC50 is 5.01 µM (active).
On to `COc1ccc(NC(=O)COC(=O)Cn2c(C)nc3ccccc32)cc1OC`, for which the activity, negative = inhibition was 8.93% [at 2.29 µM] (inactive).
With `O=C1[C@H]2CCn3c(=O)n(-c4ccccc4)c(=O)n3[C@H]2[C@H](O)[C@H]2O[C@@H]12`, the activity, negative = inhibition is -11.9% [at 11.4 µM] (inactive).
Take `CCc1c2c(nc3c(C(C)C)cccc13)-c1cccc(=O)n1C2`: the AC50 was 15.8 µM (active).
On to `O=C(Cc1ccc(Br)cc1)OCC(=O)c1ccc2c(c1)OCCO2`, for which the activity, negative = inhibition was -3.84% [at 2.29 µM] (inactive).
As to `COc1cccc(C(=O)NNC2=CC(=O)CC(C)(C)C2)c1`, the activity, negative = inhibition is 3.39% [at 2.29 µM] (inactive).
Still for that read-out and setting: under `c1ccc(CCNCc2ccco2)nc1` stands -15.3% [at 11.4 µM] (inactive).
For `CCOc1ccccc1NC(=O)CN1CCC(NC(=O)c2ccccc2)CC1`, the AC50 entry is “inactive”.
For the molecule `O=C(NCc1ccc2c(c1)OCO2)C1CC(c2cccc(Br)c2)=NO1` (centres undefined), the AC50 was 0.708 µM (active).
On the same count and under the same terms, under `Cc1cc(Cl)nc2ccc(Cc3ccc4nc(Cl)cc(C)c4c3)cc12` stands 3.16 µM (active); under `Cc1ccsc1/C=C1/SC(=O)N(CC(=O)N2CCOCC2)C1=O`, “inactive”.
`COc1ccc2oc(=O)c(C(=O)Oc3ccc(NC(C)=O)cc3)cc2c1`: the AC50 entry was “inactive”.
Still for that read-out and setting: next, `CCC(C)(C)n1nnnc1C(C(C)C)N(CCCO)Cc1cc2cc(C)ccc2[nH]c1=O` (centres undefined): 2 µM (active).
Still for that read-out and setting: next, `O=C(NCc1ccccc1)C(c1ccncc1)N(C(=O)c1csnn1)C1CC1` (centres undefined): 2.82 µM (active).
With `O=C(C1CCN(S(=O)(=O)c2cccc3nsnc23)CC1)N1CCn2c1nc1ccccc12`, the concentration at half-maximal activity (AC50) is 14.1 µM (active).
As for `Nc1nc(N)c2[nH]cnc2n1` (tested in a mixture with another compound), the activity, negative = inhibition was -3.42% [at 11.4 µM] (inactive).
As to `COc1ccc(-c2cc(-c3cc(F)ccc3O)[nH]n2)cc1OC`, the AC50 was 20 µM (active).
Still for that read-out and setting: next, `CCOc1ccc(/C=C/C2=Cc3c(sc(NC(=O)CSc4n[nH]c(N)n4)c3C#N)C(C)(C)C2)cc1`: 15.8 µM (active); `COc1ccc(Cc2c(N)nc(N)nc2N)cc1`: “inactive”.
On to `CC(=O)Nc1nc(NC(C)=O)c2[nH]c(CO)nc2n1`, for which the activity, negative = inhibition is -3.45% [at 11.4 µM] (inactive).
Still for that read-out and setting: next, `Cc1c(Cl)c(S(N)(=O)=O)cc2c1=NC=NS=2(=O)O`: -13% [at 11.4 µM] (inactive); `Nc1nc(SCc2ccccc2Cl)cc(C(=O)O)n1`: -1.56% [at 11.4 µM] (inactive).
For the molecule `Cc1ccc(Sc2cc(Cl)nc(N)n2)cc1`, the AC50 entry is “inactive”.
On the same count and under the same terms, next, `COCCn1c(=O)c(-c2cccc(C#N)c2)nc2cnc(N3CCN(C)CC3)nc21`: “inactive”; `CCCCCCCCCCCCCCCCCCOC[C@@H](COP(=O)([O-])OCC[N+](C)(C)C)OC`: “inactive”.
Regarding `CC(C)Nc1cc(C(F)(F)F)nc(-c2ccccn2)n1`, the AC50 result was “inactive”.
On the same count and under the same terms, under `CC1(C)C(=O)N(CCN2CCC(C(=O)c3ccc(F)cc3)CC2)c2ccccc21` stands 15.8 µM (active).
As to `CN(C)c1cc(=O)n2c(n1)SCCC2`, the activity, negative = inhibition was -1.72% [at 2.29 µM] (inactive).
Same read-out and setting: under `Cc1cc2c(nc1C)CCCN2C[C@@H](O)CN1CCN(C)CC1` stands 0.272% [at 11.4 µM] (inactive); under `CC(=O)Nc1cccc(C(=O)OC(C(=O)c2ccc(C)c(C)c2)c2ccccc2)c1` (centres undefined), 8% [at 2.29 µM] (inactive).
Consider `Cc1cnc(C(=O)OCC(=O)NC(C)C)cn1`, for which the activity, negative = inhibition was -1.72% [at 2.29 µM] (inactive).
On to `Cc1ccc(C(=O)Nc2cc(Cl)ccc2OC(=O)c2ccc(C)cc2)cc1`, for which the activity, negative = inhibition was -3.15% [at 2.29 µM] (inactive).
